Data as given in PubChem BioAssay AID588742 (Southern Research Specialized Biocontainment Screening …, 2011).
The campaign covered roughly 1,800 compounds. About 410 (23%) were called active. The rule behind the calls is not given here. Not all results are given here. Results with a measured potency or affinity are listed apart.

test: viability of Vero cells under compound – cytotoxicity control for flavivirus capping enzyme inhibitors (AID 588742); details: cytotoxicity counter-screen; series mostly up to 40 µM; viability: at the top concentration

Row | SMILES | viability
1 | Nc1cc2nsnc2cc1Br | 86.3% (inactive)
2 | COc1cccc(/C=C2\Oc3cc(OCC(=O)N4Cc5ccccc5C[C@H]4C(=O)O)ccc3C2=O)c1 | 111% (inactive)
3 | O=C(N/N=C/c1ccc(N2CCOCC2)o1)c1cccc([N+](=O)[O-])c1 | 93.5% (inactive)
4 | O=C(O)c1ccc(-n2nc(C(F)(F)F)c3c2-c2ccoc2CC3)cc1 | 83.3% (inactive)
5 | O=C(Nc1ccccc1C(=O)O)c1cccc(C(=O)Nc2ccccc2C(=O)O)c1 | 98.6% (inactive)
6 | O=C(O)c1ccccc1-c1ccccc1C(=O)Nc1ccc2c(c1)C(=O)c1ccccc1-2 | 94.3% (inactive)
7 | O=C(NNc1cc(Br)c(O)c(Br)c1)c1ccccc1 | 92.3% (inactive)
8 | O=C(Nc1cc(C(=O)Nc2ccccc2C(=O)O)cc(C(=O)Nc2ccccc2C(=O)O)c1)c1ccccc1 | 102% (inactive)
9 | O=C(O)CCN1C(=O)/C(=C\c2cccc(OCc3ccccc3)c2)SC1=S | 83.4% (inactive)
10 | O=c1c(C(c2ccc(O)cc2)c2c(O)nc3n(c2=O)CCS3)c(O)nc2n1CCS2 | 102% (inactive)
11 | O=C1CC(=Nc2ccc([N+](=O)[O-])cc2)NN1c1c(Cl)cc(Cl)cc1Cl | 102% (inactive)
12 | CCOC(=O)Cc1cc(=O)c2c(=O)n(-c3ccccc3)[nH]c2[nH]1 | 97.9% (inactive)
13 | CCC1(C)Cc2c(C#N)c(N)sc(=S)c2CO1 (stereo not given) | 90.5% (inactive)
14 | CC(=O)/C(=N/Nc1ccccc1)Sc1nnc(CCc2ccccc2)n1-c1ccccc1 | 97% (inactive)
15 | CCOC(=O)Nc1sc(NS(=O)(=O)c2ccccc2)nc1C | 93.1% (inactive)
16 | CCc1nnc(NS(=O)(=O)c2ccc(NC(=S)NC(=O)/C=C/c3ccc(F)cc3)cc2)s1 | 87.5% (inactive)
17 | CCc1nnc(NC(=O)CCC(=O)N2CCN(c3ccccn3)CC2)s1 | 98.1% (inactive)
18 | CCc1nnc(NS(=O)(=O)c2ccc(NC(=S)NC(=O)/C=C/c3ccc(C(C)C)cc3)cc2)s1 | 87.8% (inactive)
19 | CCC(=O)Nc1ccc2nc3c(=O)[nH]c(=S)[nH]c3nc2c1 | 93.2% (inactive)
20 | C=CCOc1ccc(/C=C2\SC(=S)N(NS(=O)(=O)c3ccc(C)cc3)C2=O)cc1 | 95.5% (inactive)
21 | O=C(CNc1cccc2ccccc12)N/N=C/c1ccc(C(=O)O)cc1 | 93.6% (inactive)
22 | CCC1(c2ccccc2)NC(=S)N(c2cccc(C)c2C)N1 (stereo not given) | 99% (inactive)
23 | O=C(O)/C=C/C(=O)c1ccc2c(c1)NC(=O)CO2 | 98% (inactive)
24 | COc1cc(/C=C2/SC(=S)N(CC(=O)O)C2=O)ccc1OC(=O)c1cccs1 | 99.7% (inactive)
25 | CC(C)C(=O)OC1CCS(=O)(=O)c2sccc21 (stereo not given) | 95.5% (inactive)

Row | SMILES | viability
26 | CCCc1nc(C)c2c(=O)[nH]c(-c3cc(S(=O)(=O)N4CCN(CC)CC4)ccc3OCC)nn12 | 97.8% (inactive)
27 | CCOc1c(Br)cc(CNc2ccc(N3CCN(C(C)=O)CC3)cc2)cc1OC | 83.5% (inactive)
28 | COc1cccc(CNc2ccc(N3CCCCC3)cc2)c1OC | 87.1% (inactive)
29 | Cc1nn(-c2ccccc2)c(Cl)c1/C=C1\SC(=S)N(CCCCCC(=O)O)C1=O | 87.3% (inactive)
30 | CCOc1cc(NS(=O)(=O)c2ccccc2)c(OCC)cc1NC(=O)c1ccco1 | 98.2% (inactive)
31 | COC(=O)c1c(C)oc2c1cc(NS(=O)(=O)c1ccc(C(=O)O)cc1)c1ccccc12 | 96.5% (inactive)
32 | CC(=O)Nc1ccc(NS(=O)(=O)c2ccccc2)c2ccccc12 | 112% (inactive)
33 | CCOC(=O)c1c(C)oc2c1cc(NS(=O)(=O)c1ccc(C(=O)O)cc1)c1ccccc12 | 96.6% (inactive)
34 | COc1ccccc1/C=C1/C(=O)ON=C1C | 98.1% (inactive)
35 | Cc1ccc(N2C(=O)c3ccccc3C2C(=O)c2ccc(O)cc2O)cc1 (stereo not given) | 84.7% (inactive)
36 | CC1=C(C#N)c2nc(N)c(C#N)c(C)c2/C1=C\c1ccc(OCC(=O)O)c(Cl)c1 | 94.5% (inactive)
37 | NC(=S)c1cc2cc(Br)ccc2oc1=O | 95.1% (inactive)
38 | CC(=O)C(=Cc1cc(C)n(-c2ccccc2)c1C)C(C)=O | 98.5% (inactive)
39 | CCN(CCCNc1cc2c(c(N)c1S(=O)(=O)O)C(=O)c1ccccc1C2=O)c1ccccc1 | 80.3% (inactive)
40 | CCC(=O)Nc1cc(C(=O)O)ccc1Sc1ccc(C)cc1 | 96.3% (inactive)
41 | CCOC(=O)Cc1csc(NC(=O)NC2(C(F)(F)F)Oc3ccccc3O2)n1 | 99.8% (inactive)
42 | O=C(O)CCCN1C(=O)/C(=C\c2ccco2)SC1=S | 106% (inactive)
43 | O=C(O)CCCN1C(=O)/C(=C/C=C/c2ccco2)SC1=S | 93.8% (inactive)
44 | O=S(=O)([O-])CCC[n+]1c(SCCCS(=O)(=O)O)sc2ccc(Cl)cc21 | 104% (inactive)
45 | O=C(NNS(=O)(=O)c1ccc([N+](=O)[O-])cc1)c1ccc2ccccc2c1O | 95.5% (inactive)
46 | O=C(O)CSc1c(O)c2ccccc2[nH]c1=O | 105% (inactive)
47 | O=C(O)COc1ccccc1/C=N/Nc1ccc(S(=O)(=O)Nc2ccc(Cl)cc2)cc1[N+](=O)[O-] | 100% (inactive)
48 | N#C/C(=C\c1ccccc1)C(=O)NNS(=O)(=O)c1cccc([N+](=O)[O-])c1 | 92% (inactive)
49 | O=C(O)c1ccccc1NS(=O)(=O)c1cccc(NS(=O)(=O)c2cc(Br)ccc2Br)c1 | 95.6% (inactive)
50 | O=C(O)CSc1nc(-c2ccc(Cl)cc2)nc2c1oc1ccccc12 | 90.5% (inactive)

Row | SMILES | viability
51 | O=S(=O)(Nc1ccc(O)c2ccccc12)c1ccc(F)cc1 | 95.8% (inactive)
52 | CCc1ccc(S(=O)(=O)Nc2ccc(O)c3ccccc23)cc1 | 100% (inactive)
53 | Cc1nnc(SCC2=C(C(=O)O)N3C(=O)C(NC(=O)c4cccc(F)c4F)C3SC2)s1 (stereo not given) | 112% (inactive)
54 | CC1(OC(=O)CCc2ccccc2)C(=O)C=C2C=C(c3ccc(C#N)cc3)N(Cc3ccccc3)C=C2C1=O (stereo not given) | 86.1% (inactive)
55 | O=C1NN(c2cccc(Br)c2)C(=O)/C1=C/c1ccc(-c2cc([N+](=O)[O-])ccc2O)o1 | 104% (inactive)
56 | Cc1ccc([C@@H]2CC=C(C(=O)O)[C@H](c3ccc(Br)cc3)N2S(=O)(=O)c2ccccc2C)cc1 | 83% (inactive)
57 | CCCc1cc(=O)oc2c(CN3CCCC3)c(O)c(Cl)cc12 | 102% (inactive)
58 | Cc1ccc(CSc2nnc3c(n2)OC2(Nc4ccccc4-3)C(=O)Nc3ccc(F)cc32)cc1 (stereo not given) | 94.7% (inactive)
59 | CCN(CCCNC(=O)CCc1nc(-c2ccc(OC)cc2)no1)c1cccc(C)c1 | 83.7% (inactive)
60 | CCN(CC)c1ccc(C2C3CCCCC3(O)CCN2CC(=O)N2CCCCC2)cc1 (stereo not given) | 91.2% (inactive)
61 | CCN(/N=C/c1ccc(N(C)C)cc1)c1nc2ccccc2[nH]1 | 99% (inactive)
62 | COc1ccccc1NS(=O)(=O)c1ccc(N/N=C/c2ccccc2OCC(=O)O)c([N+](=O)[O-])c1 | 94.2% (inactive)
63 | O=C1NN(c2cccc(Br)c2)C(=O)/C1=C\c1ccccc1 | 95.5% (inactive)
64 | N#CC1C(=O)c2ccccc2C1c1ccccc1 (stereo not given) | 90.6% (inactive)
65 | CCCCCCn1c(=O)c(-c2ccccc2)c(O)c2ccccc21 | 102% (inactive)
66 | COc1ccc(S(=O)(=O)CC(=O)c2cc3cc(Br)ccc3oc2=O)cc1 | 108% (inactive)
67 | CCOc1ccc(/C=C/c2[nH]c(=O)[nH]c(=O)c2[N+](=O)[O-])cc1 | 118% (inactive)
68 | COc1ccc(OC)c(/C=C2\SC(=S)N(NS(=O)(=O)c3ccc(C)cc3)C2=O)c1 | 97.1% (inactive)
69 | O=C(CC(Nc1ccccc1Cl)C(=O)O)c1ccccc1 (stereo not given) | 122% (inactive)
70 | CCCOC(=O)c1c(NC(=O)C2C3C=CC(C3)C2C(=O)O)sc2c1CCC(C)C2 (stereo not given) | 106% (inactive)
71 | N#CCC(=O)N/N=C/c1ccc(OCC(=O)Nc2ccc(F)cc2)cc1 | 92.9% (inactive)
72 | COC(=O)C1=C(C(=O)OC)C(c2ccccc2O)c2sc(=O)[nH]c2S1 (stereo not given) | 104% (inactive)
73 | O=c1[nH]c(/C=C\c2ccc(O)c(O)c2)nc(O)c1[N+](=O)[O-] | 97.7% (inactive)
74 | Cc1c(N2C(=O)/C(=C3\C(=O)N(CC(=O)O)c4ccccc43)SC2=S)c(=O)n(-c2ccccc2)n1C | 108% (inactive)
75 | Cc1c(N=C2C=C(Br)C(=O)C(Br)=C2)c(=O)n(-c2ccccc2)n1C | 93.4% (inactive)

Row | SMILES | viability
76 | COc1ccccc1/C=C1\SC(=S)N(NS(=O)(=O)c2ccccc2)C1=O | 84.4% (inactive)
77 | COc1ccc(S(=O)(=O)Nc2cc3c4c(c2)C(C)C(=O)N4CCC3)cc1OC (stereo not given) | 95.1% (inactive)
78 | CC(=O)N1CCN(c2ccc(NCc3cccc(C)c3)cc2)CC1 | 94.1% (inactive)
79 | N#C/C(=C\c1ccc(C#N)cc1)C(=O)c1ccccc1 | 105% (inactive)
80 | O=C1c2ccccc2C(=O)c2c1cccc2N(CCO)CCO | 90.7% (inactive)
81 | O=C1C(=NO)CCc2ccccc21 | 91.2% (inactive)
82 | CCn1c2ccccc2c2cc(NC(=O)c3ccc(Br)o3)ccc21 | 93% (inactive)
83 | CCCCCCSc1nc(O)c(C2OC(=O)c3c2ccc(OC)c3OC)c(=O)n1-c1ccccc1 (stereo not given) | 96.6% (inactive)
84 | c1cc2c(cc1NC1CCCCCC1)OCO2 | 107% (inactive)
85 | O=C(O)c1[nH]c2ccccc2c1C(c1cc(Cl)cc([N+](=O)[O-])c1O)c1c(C(=O)O)[nH]c2ccccc12 | 99.4% (inactive)
86 | O=C(O)c1cc(N/N=C/c2ccc(-c3ccccc3)cc2)ccc1Cl | 101% (inactive)
87 | O=C(O)CN1C(=O)/C(=C\c2ccccc2OCc2ccccc2)SC1=S | 91% (inactive)
88 | O=C(O)CN1C(=O)/C(=C\c2ccccc2OCc2ccc(Cl)cc2)SC1=S | 94.9% (inactive)
89 | O=C(O)CN1C(=O)/C(=C\c2cc([N+](=O)[O-])ccc2OCc2ccccc2Cl)SC1=S | 99.2% (inactive)
90 | O=C(O)CCCN1C(=O)/C(=C\c2ccccc2OCc2ccccc2)SC1=S | 100% (inactive)
91 | CC1=C/C(=C(\c2cc(C)c(O)c(Br)c2)c2ccccc2S(=O)(=O)O)C=C(Br)C1=O | 80.3% (inactive)
92 | Cc1ccc(S(=O)(=O)N2CCC(C(=O)OC(C)C(=O)NC3CCCCC3C)CC2)cc1C (stereo not given) | 91.4% (inactive)
93 | CN(C)c1ccc2cc(S(=O)(=O)O)cc(O)c2c1 | 97.7% (inactive)
94 | Cc1nc2ccccc2c2oc(C(=O)Nc3ccc4c(c3)OCCO4)cc12 | 92% (inactive)
95 | O=[N+]([O-])c1ccc(S(=O)(=O)Nc2nc(-c3ccccc3)cs2)cc1 | 103% (inactive)
96 | Nc1nn2c(-c3ccccc3)cc(=O)[nH]c2c1N=Nc1ccc(O)cc1 | 91.5% (inactive)
97 | Cc1cc([N+](=O)[O-])ccc1N1C(=O)c2ccc(C(=O)Nc3ccccc3C(=O)O)cc2C1=O | 100% (inactive)
98 | O=C(O)c1ccc(N=N/C(=N\Nc2ccc(C(=O)O)cc2)c2ccccc2)cc1 | 98.1% (inactive)
99 | O=C(O)CN1C(=O)/C(=C2\C(=O)N(Cc3ccccc3Cl)c3ccccc32)SC1=S | 120% (inactive)
100 | Cc1c(N)cc(N)cc1C(=O)O | 105% (inactive)
